Source: PubChem BioAssay
Rv3671c inh: inhibits the M. tuberculosis serine protease Rv3671c; 0.048% of 320,000 active; AID 2606; P9WHR9; inhibition, % at 5.96 µM; in the data active = inhibition above about 38%;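 note: extracellular domain of Rv3671c used as enzyme; 0% = enzyme with DMSO and 100% = no enzyme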
Target sequence (P9WHR9 whole entry, looked up, the tested form may be a part): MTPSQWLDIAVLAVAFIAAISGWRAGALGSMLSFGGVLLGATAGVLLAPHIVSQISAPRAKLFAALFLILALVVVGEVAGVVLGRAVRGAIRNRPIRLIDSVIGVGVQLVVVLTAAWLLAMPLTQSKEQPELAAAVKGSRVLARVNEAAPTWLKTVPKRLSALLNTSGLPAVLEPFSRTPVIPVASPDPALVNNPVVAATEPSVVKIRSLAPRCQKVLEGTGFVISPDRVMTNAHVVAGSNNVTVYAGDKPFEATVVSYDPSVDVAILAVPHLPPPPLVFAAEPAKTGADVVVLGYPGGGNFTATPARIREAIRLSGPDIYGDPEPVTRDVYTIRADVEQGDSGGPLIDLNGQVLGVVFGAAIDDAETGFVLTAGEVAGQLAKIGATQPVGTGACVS
UGM FP inh: inhibitors of M. tuberculosis UDP-galactopyranose mutase; P9WIQ1; purified UGM, fluorescence polarization probe displacement; inhibition, % at 10 µM; 0.06% of 320,000 active; AID 504406; in the data active = inhibition above about 10%, passing the limit was not always enough
RecA intein inh: inhibitors of M. tuberculosis RecA intein splicing. cell-free RecA intein splicing, fluorescence. inhibition, % (concentration not given with the values). 0.75% of 290,000 active. AID 2221; in the data active = inhibition above about 30%;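 note: 0% = vehicle wells and 100% = reference inhibitor control wells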
GDH-TPI inh: counter-screen for M. tuberculosis FBA inhibitors: GDH-TPI coupled enzymes. GDH-TPI coupled enzyme counterscreen, NADH absorbance. inhibition, % at 4.8 µM. 1.2% of 360,000 active; in the data active = inhibition above about 30%;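 note: 0% = DMSO wells and 100% = wells lacking the enzyme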
Mtb FBA inh: Mtb fructose-bisphosphate aldolase inhibition; inhibition, % at 1 µM; P9WQA3; AID 588726; 2.3% of 360,000 active; purified M. tuberculosis FBA, fluorescence read-out; in the data active = inhibition above about 27%;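 note: 0% = vehicle and 100% = reference inhibitor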
Mtb bLac sens: beta-lactam sensitization of Mtb H37Rv. inhibition, % at 25 µM. 0.27% of 330,000 active. M. tuberculosis H37Rv growth with meropenem, percent inhibition; call rule not given here;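 note: growth measured after seven days incubation then overnight dye step; 0% = bacteria only wells and 100% = bacteria with antibiotic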
* hit, by the source's call; i = inactive; ? = inconclusive; / = not tested or not shown; + = active, no number. Rows were chosen to be rich in hits. Some 4% of all compounds tested hit in one or more screens of this group.

SMILES | Rv3671c inh | UGM FP inh | RecA intein inh | GDH-TPI inh | Mtb FBA inh | Mtb bLac sens
Oc1ccc(C=NNC(=S)Nc2cccnc2)nc1 | / | / | / | 50* | 5 | /
O=C(O)Cn1cc(C(=O)c2ccco2)c2ccccc21 | -21 | 2 | -54 | 32* | -4 | ?
Cc1ccccc1-c1csc(C(C)(O)c2ccc(F)c(F)c2)n1 (stereo unspecified) | / | / | / | 5 | -3 | /
CC(=O)c1ccc(N2CCN(S(=O)(=O)c3ccc4c(c3)CCC(=O)N4)CC2)cc1 | / | / | / | 19 | 3 | /
O=C1COc2ccc(S(=O)(=O)N3CCN(c4ccccc4F)CC3)cc2N1 | 4 | -2 | -1 | -1 | 0 | 0
COc1cc(/C=C2\COC/C(=C\c3ccc(O)c(OC)c3)C2=O)ccc1O | 2 | -1 | -2 | 30 | -11 | 99
CC(C)CNC(=O)c1c(N)n(Cc2ccco2)c2nc3ccccc3nc12 | -34 | 0 | -197 | 12 | 55* | 28
CCCCNC(=O)c1c(N)n(CCCOC)c2nc3ccccc3nc12 | -82 | -1 | -160 | -1 | 115* | 78
Cc1ccc(C)c(NC(=O)COC(=O)c2ccc(S(=O)(=O)N3CCCCC3)cc2)c1 | -4 | 3 | / | -7 | -1 | /
Nc1nccnc1C(=O)OCC(=O)C12CC3CC(CC(C3)C1)C2 | 1 | -3 | -1 | 8 | 127* | -9
Cc1cc(NS(=O)(=O)c2ccc(NC(=O)c3cnc(Cl)c(Cl)c3)cc2)nc(C)n1 | -3 | 1 | / | 14 | 2 | 0
Cc1ccc(NC(=O)c2cc([N+](=O)[O-])ccc2N2CCOCC2)cc1S(=O)(=O)N(C)C | 0 | 0 | 0 | 42* | -1 | 3
O=C(NCC1CCCN1S(=O)(=O)c1ccccc1)c1cccc(Cl)c1 (stereo unspecified) | -2 | 0 | 3 | 2 | 1 | -16
O=C1N/C(=N\N=C\c2ccccn2)SC1Cc1cccc(SC(F)F)c1 (stereo unspecified) | -3 | 0 | 2 | 47* | 0 | 99
CC(=O)NC(NC(C)=O)c1ccc(N(C)C)cc1 | -12 | 1 | -2 | 47* | -2 | 6
CCCCCn1c(=O)c(C(=O)Nc2ccccc2S(N)(=O)=O)c(O)c2ccccc21 | -5 | 65* | -3 | 3 | 2 | 3
CCCc1cc(=O)oc2cc(OCC(=O)NCC(O)c3ccccc3)ccc12 (stereo unspecified) | -1 | 0 | 0 | 14 | 13 | -11
COc1cc(/C=N/NC(=O)c2nc(C)cc(C)n2)ccc1O | -1 | -5 | -4 | 37* | 1 | 2
COc1ccccc1-c1nnc(-c2ccc(C)cc2)o1 | -2 | 0 | 2 | -5 | 15 | 3
CCOC(=O)c1sc(NC(=O)CSc2nc(C)cc(C)n2)c(C#N)c1C | 1 | 0 | 0 | 32* | 7 | -18
Cc1ccc2oc(C(=O)NCCCN3CCOCC3)c(C)c2c1 | 3 | -1 | -1 | -2 | 15 | -3
COc1ccc(-c2cc(-c3ccccc3)[n+](C)c(-c3ccccc3)c2)cc1 | 2 | 1 | -1 | 19 | 35* | 2
Cc1oc2cc3oc(=O)c(CC(=O)NCCC(=O)O)c(C)c3cc2c1C | / | / | -1 | 18 | 8 | /
COc1ccc(/C=C(\NC(=O)/C=C/c2ccco2)C(=O)NCCc2nc3ccccc3[nH]2)cc1 | -6 | 0 | 6 | 37* | 0 | 89
COc1cccc(-n2c(N)c(C(=O)Nc3c(C)n(C)n(-c4ccccc4)c3=O)c3nc4ccccc4nc32)c1 | -3 | -5 | / | 37* | 10 | 7
SMILES | Rv3671c inh | UGM FP inh | RecA intein inh | GDH-TPI inh | Mtb FBA inh | Mtb bLac sens
COc1cc(OC)cc(C(=O)NNC(=O)CCC(=O)c2cc(C)sc2C)c1 | -3 | 1 | / | 3 | -2 | -3
COc1cc(C)ccc1OCc1cc(C(=O)NCCN2CCOCC2)no1 | -9 | 0 | 1 | 6 | -3 | ?
CCNc1nc(N)c(C(=O)C23CC4CC(CC(C4)C2)C3)s1 | -2 | 2 | -2 | 27 | -3 | 0
Cn1c(=O)c2c(c3ccccc31)OC(=O)CC2c1cccnc1 (stereo unspecified) | / | / | / | 7 | 7 | /
Cc1ccc2oc(=O)cc(CN3CCN(Cc4ccccc4)CC3)c2c1 | -20 | 1 | 0 | 7 | -1 | 8
N#Cc1ccc(CSc2nnc(NC(=O)CCc3nc4ccccc4c(=O)[nH]3)s2)cc1 | -1 | -2 | -1 | -10 | -1 | 8
COc1cc(OC)cc(C(=O)Nc2cc(-c3cn4cccnc4n3)ccc2C)c1 | 3 | / | -2 | 11 | + | 0
COCCCNc1oc(-c2ccccc2OC)nc1C#N | 3 | -1 | -1 | 40* | + | /
O=C(N/N=C/C(Cl)=C/c1ccccc1)c1ccccc1F | 2 | 1 | -1 | 29 | -3 | 3
CN1CC=C2C(C#N)=C(N)C(C#N)(C#N)[C@H](c3cccs3)[C@H]2C1 | -2 | 3 | -23 | 13 | 9 | -10
O=C(Cc1ccc(Cl)cc1)Nc1ccc2oc(-c3ccncc3)nc2c1 | -1 | 3 | -4 | 9 | 11 | 61
CCc1cc(=O)oc2c(C)c(O)c(CN3CCCCC3)cc12 | -4 | 2 | i | 32* | + | -2
O=C(CCl)N=c1sccn1Cc1ccccc1Cl | 12 | 2 | 19 | 10 | -1 | 99
COc1ccc(-[n+]2c(-c3ccccc3)cc(-c3ccc(C)cc3)cc2-c2ccccc2)cc1 | 7 | 2 | -4 | 28 | 3 | 100
COc1ccc(CCNCc2cc(C)n(-c3ccc(OC)cc3)c2C)cc1 | 4 | 0 | 3 | -1 | 7 | 88
Cc1ccc(S(=O)(=O)N2CC(O)C2)cc1 | 4 | 0 | -1 | -1 | -1 | -3
CCOC(=O)c1ccc(Nc2c(CC)c(C)nc3ncnn23)cc1 | 0 | 3 | -1 | 32* | 1 | -9
CSC1=NSC2=NC(=O)/C(=C\c3coc4ccccc4c3=O)C(=N)N12 | -18 | -12 | / | 6 | 7 | 3
CCN(CC)c1ccc(C(=O)N/N=C(\C)c2ccc(O)cc2)cc1 | 6 | 1 | -1 | 34* | -1 | 0
Oc1ccc(C=NNc2ccccn2)c(O)c1 | / | / | / | 41* | -1 | /
COC(=O)C1=NN(C(=O)c2cccc(Br)c2)C(O)(c2ccc(Cl)cc2)C1 (stereo unspecified) | 16 | 0 | 37* | 7 | -10 | 9
CCOc1ccc(NC(=O)COC(=O)c2ccc(S(=O)(=O)N3CCOCC3)cc2)cc1 | 3 | -1 | / | -2 | 0 | 6
CN(C)C(=O)CSc1nnc([C@H](Cc2ccccc2)NC(=O)OC(C)(C)C)o1 | 0 | 0 | 1 | 2 | 1 | -3
COc1cc(COCC(O)CN2CCN(CCN3C(=O)c4cccc5cccc(c45)C3=O)CC2)cc(OC)c1OC (stereo unspecified) | -3 | -1 | -4 | 20 | 1 | 1
Cc1cc(OC(C)C(=O)NCC2CCC(C(=O)O)CC2)c2c3c(c(=O)oc2c1)CCC3 (stereo unspecified) | -5 | 2 | -2 | 7 | 20 | -6
